This is an account of results in PubChem BioAssay (NCATS).

Results filed as inconclusive are left out. The source made the active and inactive calls. The call rests on the fitted dose curve; in most records, active means well fitted inhibition curve with a large enough effect; inconclusive means small, poorly fitted or top-dose-only effect; inactive means flat fitted curve, though single readings scatter. Bridge positions count the residues as written; N and C are the ends. Square brackets hold non-standard residues; d marks the D form. Peptide text beside a SMILES is read from it. hArg = N=C(N)NCCCC[C@H](N)C(=O)O; Mpa = O=C(O)CCS

The assay relates to CRL-7250. As to the kind of experiment: qHTS assay to identify novel small-molecules to repurpose for Merkel cell carcinoma treatment (AID 1296009). Further: nearly all actives have a fitted effect of over 60% in size. To be noted: MCC and control cell lines, CellTiter-Glo viability, 72 h; at 44.8 µM (top of the series) unless noted. A digest of the protocol:
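Cells exposed to NPC (8-point) and MIPE (11-point) compound dilutions for 72 hr at 37 degree celsius; viability read by CellTiter-Glo luminescence, normalized to no-cell and DMSO in-plate controls.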
On the technique in general: In qHTS, concentration-response curves come from the screen itself.
As to `Cc1ccc(Nc2c(F)cccc2Cl)c(CC(=O)O)c1`, the result was inactive. Turning to `CC(C(O)c1ccc(O)cc1)N1CCC(Cc2ccccc2)CC1` (configuration not stated), the outcome is “inactive [at 17.4 µM]”. In the case of `O=C1CC2(CCCC2)CC(=O)N1CCCCN1CCN(c2ncccn2)CC1`, the call was inactive. With `C[C@]12CC[C@@H]3c4ccc(O)cc4CC[C@H]3[C@@H]1CC[C@@H]2OC(=O)CCC1CCCC1`, the compound was called inactive. As to `Cc1cccc(CN2CCN(C(c3ccccc3)c3ccc(Cl)cc3)CC2)c1` (configuration not stated), the outcome was inactive. In the case of `CNC(=O)Oc1ccc2c(c1)[C@]1(C)CCN(C)[C@@H]1N2C`, the outcome was inactive. To `Nc1c2c(nc3c1CCC3)CCCC2` belongs “inactive”. As to `Cc1ccc(Cl)c(OCC(O)CNC(C)(C)C)c1` (configuration not stated), the compound was classed as inactive. To `CCCCC1(COC(=O)CCC(=O)O)C(=O)N(c2ccccc2)N(c2ccccc2)C1=O` belongs “inactive”; to `O=C(OCC(COC(=O)c1cccnc1)(COC(=O)c1cccnc1)COC(=O)c1cccnc1)c1cccnc1`, “inactive”; to `CCOC(=O)[C@H](CCc1ccccc1)N[C@@H](C)C(=O)N1C(=O)N(C)C[C@H]1C(=O)O`, “inactive”. Turning to `CC(C)C(=O)OCc1cccc(OC(=O)[C@@H]2N3C(=O)[C@@H](NC(=O)Cc4ccccc4)[C@H]3SC2(C)C)c1`, the compound was classed as inactive. For `CCCCCCCCCCCCOS(=O)(=O)O`, the compound was called inactive. Consider `N[C@H](C(=O)O)[C@@H](O)c1ccc(O)c(O)c1`, for which the result was inactive. As to `CSc1ccc(/C=C2/C(C)=C(CC(=O)O)c3cc(F)ccc32)cc1`, the call was inactive. To `CN(C)C(=O)Oc1cccc([N+](C)(C)C)c1` belongs “inactive”; to `CCCCCCCCCCCCCCCCC(C(=O)O)C(O)(CC(=O)O)C(=O)O` (configuration not stated), “inactive”. To `CNC(=O)CN(CCN(CCN(CC(=O)[O-])CC(=O)NC)CC(=O)[O-])CC(=O)[O-].O.[Gd+3]` belongs “inactive”; to `CCCCC(=O)O[C@]1(C(=O)CO)CC[C@H]2[C@@H]3CCC4=CC(=O)CC[C@]4(C)[C@H]3[C@@H](O)C[C@@]21C`, “inactive”; to `C[C@@H]1CC[C@@]2(OC1)O[C@H]1C[C@H]3[C@@H]4CC[C@H]5C[C@@H](O)CC[C@]5(C)[C@H]4CC(=O)[C@]3(C)[C@H]1[C@@H]2C`, “inactive [at 4.96 µM]”.

With `C[C@@H](C1=C(CCN(C)C)Cc2ccccc21)c1ccccn1`, the outcome was inactive. In the case of `O=C(NCC1CN(c2ccc(N3CCOCC3=O)cc2)C(=O)O1)c1ccc(Cl)s1` (configuration not stated), the compound was classed as inactive. On to `CO[C@@H]1[C@@H](O[C@@H]2O[C@H](C)[C@@H](O[C@H]3C[C@@](C)(O)[C@@H](O)[C@H](C)O3)[C@H](N(C)C)[C@H]2O)[C@@H](CC=O)C[C@@H](C)[C@@H](O[C@@H]2CC[C@H](N(C)C)[C@@H](C)O2)/C=C/C=C/C[C@@H](C)OC(=O)C[C@H]1OC(C)=O`, for which the compound was classed as inactive.

On to `Cc1c(C(=O)NN2CCCCC2)nn(-c2ccc(Cl)cc2Cl)c1-c1ccc(Cl)cc1`, for which the compound was classed as inactive. `NC(=O)[C@@H]1CSSCCC(=O)N[C@@H](CCCCN=C(N)N)C(=O)NCC(=O)N[C@@H](CC(=O)O)C(=O)N[C@@H](Cc2c[nH]c3ccccc23)C(=O)N2CCC[C@H]2C(=O)N1` ([Mpa][hArg]GDWPC-NH2; disulfide 1-7): the outcome was inactive.

Consider `O=C(O)c1cn(C2CC2)c2cc(Cl)c(F)cc2c1=O`, for which the result was inactive. Consider `CC(C)(C)c1ccc(C(=O)CCCCl)cc1`, for which the outcome was inactive. With `Nc1c2c(nc3ccccc13)CCCC2`, the compound was called inactive. As for `NCCc1cnc[nH]1`, the compound was classed as inactive. In the case of `CN1C[C@H](C(=O)N[C@]2(C)O[C@@]3(O)[C@@H]4CCCN4C(=O)[C@H](Cc4ccccc4)N3C2=O)C[C@@H]2c3cccc4[nH]cc(c34)C[C@H]21`, the compound was called inactive. With `CCOC(=O)[C@H](CCc1ccccc1)N[C@H]1CS[C@H](c2cccs2)CN(CC(=O)O)C1=O`, the outcome was inactive. Consider `CC(C)NCCCC1(C(N)=O)c2ccccc2-c2ccccc21`, for which the compound was called inactive.

Regarding `CC1(C)CO[C@@H](CC(=O)O)CN1`, the outcome was inactive.

On to `O=c1[nH]c2cc(C(F)(F)F)c(N3CCOCC3)cc2n(CP(=O)(O)O)c1=O`, for which the compound was called inactive.

Consider `CCc1cc2cc(OC)c(OC)cc2c(Cc2ccccc2)n1`, for which the call was inactive. `COc1ccc(C(Cl)=C(c2ccc(OC)cc2)c2ccc(OC)cc2)cc1`: the compound was classed as inactive. With `CC(=O)SC[C@@H](Cc1ccccc1)C(=O)NCC(=O)OCc1ccccc1`, the outcome was inactive.
